This is a sample that favours compounds with a hit; in the whole collection about 4.2% have one here.
tim10-1 inh: inhibits growth of tim10-1 mutant yeast; S. cerevisiae tim10-1 ts strain growth, BacTiter-Glo, 24 h; inhibition, % at 20 µM; 330,000 compounds, 2.2% hits; AID 463190;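 active means inhibition of at least 40%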;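 further: mutant grown at 25 °C; 0% = DMSO wells with yeast and 100% = wells holding no yeast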
NALP3 yeast inh: NALP3 inhibition in yeast; AID 2825; 330,000 compounds, 0.39% hits; inhibition, % at 10 µM; Yeast reconstituted NLRP3/ASC/caspase-1, beta-gal luminescence, 24 h;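 active means inhibition of 50% or more; inactive means inhibition below 50%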;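 further: plate controls were induced DMSO wells for no effect and uninduced yeast grown without galactose for full effect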
PfHsp90 set2: reduces growth (ATP signal) of yeast expressing P. falciparum Hsp90. S. cerevisiae expressing PfHsp90, BacTiter-Glo ATP, 48 h; yeast lacking PDR1 and PDR3 efflux regulators. inhibition, % at 9.4 µM. 310,000 compounds, 0.32% hits. AID 504621;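 active means every replicate shows inhibition above about 80%, whatever the replicate mean, limit read from the data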;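 further: 0% = DMSO neutral controls and 100% = 20 µM radicicol positive controls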
TIM10 inh: growth inhibitors of TIM10 yeast strain | AID 463195 | inhibition, % at 10 µM | 330,000 compounds, 1.4% hits | S. cerevisiae TIM10 strain growth, BacTiter-Glo luminescence, 24 h;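 active means inhibition of 40% or more at the single tested concentration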;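 further: wild-type TIM10 isogenic control strain grown at permissive 25 °C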
NALP1 yeast inh: blocks the NALP1 inflammasome reconstituted in yeast | S. cerevisiae NALP1/ASC/caspase-1 growth, X-gal OD620, 72 h | inhibition, % at 10 µM | 280,000 compounds, 0.61% hits | AID 2071; in the data active means inhibition mostly above about 24%, no sharp cut-off; inactive means mostly below about 32%
tim23-1 inh: growth inhibitors of tim23-1 mutant yeast | inhibition, % at 20 µM | S. cerevisiae tim23-1 growth, BacTiter-Glo luminescence, 24 h | AID 463212 | 330,000 compounds, 1.3% hits;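 active means growth inhibition of the mutant yeast at or above 50%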;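 further: temperature-sensitive mutant grown at 25 °C; plate controls were DMSO-treated mutant yeast for no effect and medium wells lacking yeast for full effect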
An asterisk follows results filed as active.

For O=C1/C(=C/c2ccc(F)cc2)CCC1C1CCCC1 (stereo not given) the results were tim10-1 inh 23.1, NALP3 yeast inh 11.9, PfHsp90 set2 18.0, TIM10 inh 16.5, NALP1 yeast inh 41.3 and tim23-1 inh 23.2.
`COc1ccc(/C=C/c2cc(C(=O)O)c3ccccc3n2)cc1` gave tim10-1 inh 14.6, NALP3 yeast inh 11.9, PfHsp90 set2 40.7, TIM10 inh 25.7 and tim23-1 inh 33.1.
COC(=O)N/N=C/c1c(C)c(C(=O)c2ccc(F)cc2)n2ccccc12 was read as tim10-1 inh 29.5, NALP3 yeast inh 33.5, PfHsp90 set2 37.8, TIM10 inh 21.7, NALP1 yeast inh 36.1 and tim23-1 inh 26.4.
For COc1ccccc1NC(=S)NC(=O)CCc1ccccc1 the results were tim10-1 inh 31.1, NALP3 yeast inh 22.6, PfHsp90 set2 6.6, TIM10 inh 27.6, NALP1 yeast inh 20.0 and tim23-1 inh 45.7.
CCC1Sc2ccccc2N(CC(=O)NCCC2=CCCCC2)C1=O (stereo not given) was read as tim10-1 inh 24.6, NALP3 yeast inh 14.2, PfHsp90 set2 16.1, TIM10 inh 10.6, NALP1 yeast inh 42.6* and tim23-1 inh 30.3.
Cc1cc(C)c(S(=O)(=O)c2cccc(C)c2C)c(=O)[nH]1 was read as tim10-1 inh 18.7, NALP3 yeast inh 7.2, PfHsp90 set2 -19.9, TIM10 inh -3.0, NALP1 yeast inh 32.9* and tim23-1 inh 10.0.
Screening CCOC(=O)C1(Cc2cccc(OC)c2)CCN(Cc2cccn2-c2nccs2)CC1 returned tim10-1 inh 22.4, NALP3 yeast inh 17.5, PfHsp90 set2 12.9, TIM10 inh -5.2, NALP1 yeast inh 39.3* and tim23-1 inh 19.9.
For CC(C)C(C(=O)Nc1ccccc1)N1C(=O)c2ccccc2C1=O (stereo not given) the results were tim10-1 inh 14.5, NALP3 yeast inh 14.7, PfHsp90 set2 7.8, TIM10 inh -0.9, NALP1 yeast inh -79.6 and tim23-1 inh 25.7.
CCCOC(=O)c1ccc(NC(=O)/C=C/c2cccs2)cc1 was read as tim10-1 inh -5.7, NALP3 yeast inh 29.6, PfHsp90 set2 29.2, TIM10 inh 16.7, NALP1 yeast inh 61.0* and tim23-1 inh 41.2.
For C=CCn1c(C)cc(C(=O)CSc2nc3ccccc3c(=O)[nH]2)c1C the results were tim10-1 inh -35.3, NALP3 yeast inh 22.1, PfHsp90 set2 100.0*, TIM10 inh -63.9 and tim23-1 inh -49.7.
`CCN1CCN(C(=O)c2ccc3c(c2)c(C)c(C)n3Cc2ccccc2)CC1` gave tim10-1 inh 18.8, NALP3 yeast inh -4.0, PfHsp90 set2 21.8, TIM10 inh 2.8, NALP1 yeast inh -2.3 and tim23-1 inh 14.2.
Cc1cc(/C=C(\C#N)C(=O)N2CCOCC2)c(C)n1C1CCCC1 was read as tim10-1 inh 22.5, NALP3 yeast inh 4.4, PfHsp90 set2 -8.0, TIM10 inh 18.7, NALP1 yeast inh 13.8 and tim23-1 inh 13.5.
CCOc1ccc(-c2cc(C(=O)NCCCN3CCN(CC)CC3)c3ccccc3n2)cc1 was read as tim10-1 inh 1.9, NALP3 yeast inh -0.5, TIM10 inh -0.7, NALP1 yeast inh 31.0* and tim23-1 inh 8.9.
`CC(Sc1nnc(-c2ccco2)n1C)C(=O)N1C(C)CCCC1C` (stereo not given) gave tim10-1 inh 10.9, NALP3 yeast inh 22.3, PfHsp90 set2 -11.3, TIM10 inh 10.6, NALP1 yeast inh 36.5* and tim23-1 inh 10.3.
Screening O=C(Nc1ccnn1C1CCN(Cc2cc(Cl)ccc2O)CC1)c1cccnc1 returned tim10-1 inh 16.5, NALP3 yeast inh 19.6, PfHsp90 set2 -8.1, TIM10 inh -4.2, NALP1 yeast inh 11.9 and tim23-1 inh 2.7.
For COC(=O)COc1ccc(-c2nccc(-c3ccc(Br)cc3)n2)cc1 the results were tim10-1 inh -12.7, NALP3 yeast inh -1.0, PfHsp90 set2 12.0, TIM10 inh 8.4, NALP1 yeast inh -8.8 and tim23-1 inh 22.3.
For NC(=O)c1ccc(N=Cc2ccc([N+](=O)[O-])s2)cc1 the results were PfHsp90 set2 104.4* and NALP1 yeast inh 29.7.
COCCNc1c([N+](=O)[O-])c(=O)n(-c2ccccc2)c2ccccc12 was read as tim10-1 inh 12.9, NALP3 yeast inh 30.4, PfHsp90 set2 4.5, TIM10 inh 5.0, NALP1 yeast inh 23.4 and tim23-1 inh -0.2.
`Cc1nn(-c2ccccc2)c(C)c1Cc1ccc(O)cc1` gave tim10-1 inh 23.0, NALP3 yeast inh 35.6, PfHsp90 set2 18.5, TIM10 inh 3.3, NALP1 yeast inh 9.7 and tim23-1 inh 39.6.
`CC(NCCC(c1ccccc1)c1ccccc1)c1ccccc1` (stereo not given) gave tim10-1 inh 29.9, NALP3 yeast inh 32.7, PfHsp90 set2 -33.7, TIM10 inh 16.4, NALP1 yeast inh 54.1* and tim23-1 inh 9.1.
For O=C(/C=C/c1ccccc1Cl)c1ccccc(=O)c1O the results were PfHsp90 set2 95.9* and NALP1 yeast inh 5.4.
O=C(Nc1c(-c2ccccc2)nc2ccccn12)c1cccs1 was read as tim10-1 inh 3.0, NALP3 yeast inh 2.5, TIM10 inh 3.7, NALP1 yeast inh 7.4 and tim23-1 inh -1.1.
For COc1ccc2c3c(ccc2c1)C(=O)/C(=C/O)CC3 the results were PfHsp90 set2 106.6*.
For CCC(C(=O)OCC(=O)N(CCOC)c1c(N)n(Cc2ccccc2)c(=O)[nH]c1=O)c1ccccc1 (stereo not given) the results were tim10-1 inh 6.0, NALP3 yeast inh 13.4, PfHsp90 set2 -21.5, TIM10 inh 11.2, NALP1 yeast inh 33.0* and tim23-1 inh 5.5.
O=c1ccc(N=Nc2ccccc2)ccc1O was read as PfHsp90 set2 124.9* and NALP1 yeast inh 13.5.
O=C(CN1CCN(c2cccc(Cl)c2)CC1)c1ccc(O)cc1O was read as tim10-1 inh 16.4, NALP3 yeast inh 18.8, PfHsp90 set2 6.2, TIM10 inh 10.8, NALP1 yeast inh 15.1 and tim23-1 inh 18.3.
For CCc1ccccc1NC(=O)C(Cc1ccccc1)c1nn[nH]n1 (stereo not given) the results were tim10-1 inh -13.7, NALP3 yeast inh 1.0, PfHsp90 set2 7.1, TIM10 inh -9.7, NALP1 yeast inh 20.7 and tim23-1 inh 4.3.

Source: PubChem BioAssay (several laboratories)
